Results filed as inconclusive are left out. Entries that show only a call come without a potency. The source made the active and inactive calls. Unless noted, the call rests on the fitted dose curve; in most records, active means well fitted curve in the direction sought with a large enough effect in the repeat runs; inconclusive means weak or mixed curves; inactive means no such curve, though single readings can be large; an effect the other way counts as inactive or inconclusive.
Legend:
[1] = biological target: Progesterone receptor (Homo sapiens) (UniProt P06401); experiment: qHTS assay to identify small molecule agonists of the progesterone receptor (PR) signaling pathway (AID 1346784; calls by dose curve; further: nearly all actives have a fitted effect of over 30% in size)
Outline: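 Beta-lactamase reporter read-out: after 16 hr compound treatment at 37C and a further 2 hr at room temperature with LiveBLAzer B/G FRET substrate, fluorescence was measured in PR-UAS-bla HEK 293T cells grown in 2% charcoal-stripped serum.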

[2] = biological target: Progesterone receptor (Homo sapiens) (UniProt P06401); experiment: qHTS assay to identify small molecule antagonists of the progesterone receptor (PR) signaling pathway (AID 1346795; active means well fitted inhibition curve with a large enough effect in the signal ratio in the repeat runs, not every such curve was filed as active; the % refers to the signal ratio; further: potency means the concentration at half of the fitted maximal effect)
Outline: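 Read-out is fluorescence from the LiveBLAzer B/G FRET substrate, cleaved by a UAS-controlled beta-lactamase in PR-UAS-bla HEK293T cells after 16 hr exposure to compound plus 1 nM promegestone (final), followed by 2 hr at room temperature.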

[3] = qHTS assay to identify small molecule antagonists of the TGF-beta/Smad signaling pathway - cell viability counter screen (AID 1346824); further: nearly all actives have a fitted effect of over 50% in size
Outline: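 SBE-bla HEK 293T cells, incubated overnight, then compound plus 0.25 ng/mL TGF-beta1 (stock added) for 5 hr at 37 C. Viability was read in the same wells by CellTiter-Glo luminescence after 30 min at room temperature.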

[4] = qHTS assay to identify small molecule agonists of the TGF-beta/Smad signaling pathway - cell viability counter screen (AID 1346829); further: top concentration of the series differs between compounds; nearly all actives have a fitted effect of over 45% in size
Outline: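 Luminescence from CellTiter-Glo, read after a 30 min room-temperature incubation, gives cell viability of SBE-bla HEK 293T cells treated 5 hr with compounds at 37 C.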

[5] = qHTS assay to identify small molecule agonists of the TGF-beta/Smad signaling pathway (AID 1346859; active means well fitted activation curve with a large enough effect in the signal ratio in the repeat runs, not every such curve was filed as active; the % refers to the signal ratio; further: series mostly up to about 77 µM)
Outline: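 SBE-bla HEK 293T, 4,000 cells/well, plated o/n; cpd in DMSO, 5 hr, 37 C/5% CO2; B/G FRET substrate 2 hr RT; ex 405, em 460/530 nm.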

[6] = biological target: Thyrotropin-releasing hormone receptor (Homo sapiens) (UniProt P34981); experiment: qHTS assay to identify small molecule antagonists of the thyrotropin-releasing hormone receptor (TRHR) signaling pathway (AID 1346877; active means well fitted inhibition curve with a large enough effect in the repeat runs, not every such curve was filed as active; further: series mostly up to about 51 µM)
Outline: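 HEK293/TRHR cells, 18 h, 37 °C; Ca2+ dye 2 h; cpd 5 min RT; TRH 1 nM final; fluorescence read 3 min, 1 s intervals; 15 concs, triplicate.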

[7] = biological target: Thyrotropin-releasing hormone receptor (Homo sapiens) (UniProt P34981); experiment: qHTS assay to identify small molecule agonists of the thyrotropin-releasing hormone receptor (TRHR) signaling pathway (AID 1346891; calls by dose curve; further: series mostly up to about 58 µM)
Outline: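 Intracellular calcium rise, read as fluorescence every second for 3 min, served as the agonist signal in dye-loaded HEK293 cells expressing TRHR; each compound ran at 15 concentrations in triplicate.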

[8] = Caspase-3/7 induction in HepG2 cells by small molecules, qHTS assay (AID 1346978); further: nearly all actives have a fitted effect of over 15% in size; further: potency means the concentration at half of the fitted maximal effect
Outline: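 Wild-type HepG2 cells, 2,000/well, settled 5 hr at 37 C and 5% CO2, then compound-treated for 17 hr; caspase-3/7 activity read by luminescent Caspase-Glo 3/7 after 30 min at room temperature.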

[9] = Caspase-3/7 induction in CHO-K1 cells by small molecules, qHTS cell viability counter screen (AID 1346979); further: nearly all actives have a fitted effect of over 35% in size; further: potency means the concentration at half of the fitted maximal effect
Outline: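 Cells (CHO-K1, wild type) are plated at 1,500 per well and incubated 5hr. Test compounds in DMSO are then pinned in, followed by 16hr at 37C and 5% CO2. Viability is read by CellTiter-Fluor fluorescence after 1hr.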

[10] = Caspase-3/7 induction in CHO-K1 cells by small molecules, qHTS assay (AID 1346980); further: nearly all actives have a fitted effect of over 15% in size
Outline: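 Wild-type CHO-K1 cells exposed to compounds for 17hr at 37 C, 5% CO2. Caspase-3/7 activity then measured by Caspase-Glo 3/7 luminescence after 30min at room temperature.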

[11] = Caspase-3/7 induction in HepG2 cells by small molecules, qHTS cell viability counter screen (AID 1346981); further: nearly all actives have a fitted effect of over 30% in size; further: potency means the concentration at half of the fitted maximal effect
Outline: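 Fluorescence read-out of live-cell protease activity (CellTiter-Fluor) after 1 hr with reagent. This was measured in the same wells as the caspase-3/7 luminescence, on HepG2 cells exposed to DMSO-dissolved compounds for 16 hr at 37 C.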

[12] = biological target: Nuclear receptor subfamily 1 group I member 2 (Homo sapiens) (UniProt O75469); experiment: Human pregnane X receptor (PXR) small molecule agonists, qHTS assay (AID 1346982); further: nearly all actives have a fitted effect of over 35% in size; further: potency means the concentration at half of the fitted maximal effect
Outline: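 HepG2 PXR-Luc reporter line, 5% charcoal-stripped FBS; 5 hr pre-incubation, compound (DMSO) 24 hr at 37 C/5% CO2; ONE-Glo 30 min RT; luminescence read-out.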

[13] = biological target: Acetylcholinesterase (Homo sapiens) (UniProt P22303); experiment: Acetylcholinesterase (AChE) small molecule antagonists: colormetric cell-based qHTS assay (AID 1347395; calls by dose curve; further: nearly all actives have a fitted effect of over 30% in size; further: potency means the concentration at half of the fitted maximal effect)
Outline: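 Colorimetric read-out: DTNB detects thiocholine released when cellular AChE in SH-SY5Y cells hydrolyses acetylthiocholine. Cells attached overnight, received compound for 30 min at 37 C, then substrate mix for 90 min at 37 C.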

[14] = biological target: Acetylcholinesterase (Homo sapiens) (UniProt P22303); experiment: Acetylcholinesterase (AChE) small molecule antagonists: enzyme-based qHTS assay (AID 1347397; calls by dose curve; further: nearly all actives have a fitted effect of over 55% in size; further: potency means the concentration at half of the fitted maximal effect); conditions: Potency: AChE enzyme activity inhibition
Outline: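 Colorimetric DTNB read-out of thiocholine released from acetylthiocholine by recombinant human AChE (50 mU/mL as dispensed). Compounds were preincubated 30 min at RT before substrate/DTNB addition, with a 10 min RT reaction.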

[15] = qHTS assay to identify small molecule antagonists of the progesterone receptor (PR) signaling pathway - cell viability counter screen (AID 1346798);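 further: HEK293T PR-UAS-bla cells stimulated with the agonist R5020; series mostly up to about 92 µM; nearly all actives have a fitted effect of over 50% in size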
Outline: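 HEK293T PR-UAS-bla, 2% charcoal-stripped FBS; 4 hr pre-plate; cpd + R5020, 16 h 37C; LiveBLAzer read first; then CellTiter-Glo 30 min RT, luminescence.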

[16] = qHTS assay to identify small molecule agonists of the progesterone receptor (PR) signaling pathway - cell viability counter screen (AID 1346799; calls by dose curve; further: nearly all actives have a fitted effect of over 45% in size)
Outline: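 Luminescence from CellTiter-Glo, added after the beta-lactamase FRET read in the same wells, gave cytotoxicity in PR-UAS-bla HEK293T cells treated with compounds for 16 hr at 37C.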

[17] = Human pregnane X receptor (PXR) small molecule agonists, qHTS cell viability counter screen (AID 1346977); further: nearly all actives have a fitted effect of over 50% in size; further: potency means the concentration at half of the fitted maximal effect
Outline: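 PXR-Luc HepG2, 2,000 cells/well, 5% charcoal-stripped FBS; 5hr settle; cpd 24hr, 37C/5% CO2; CellTiter-Fluor at 23hr, read 1hr later (fluorescence).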

Chain of Acetylcholinesterase (Homo sapiens) (P22303 whole entry, looked up): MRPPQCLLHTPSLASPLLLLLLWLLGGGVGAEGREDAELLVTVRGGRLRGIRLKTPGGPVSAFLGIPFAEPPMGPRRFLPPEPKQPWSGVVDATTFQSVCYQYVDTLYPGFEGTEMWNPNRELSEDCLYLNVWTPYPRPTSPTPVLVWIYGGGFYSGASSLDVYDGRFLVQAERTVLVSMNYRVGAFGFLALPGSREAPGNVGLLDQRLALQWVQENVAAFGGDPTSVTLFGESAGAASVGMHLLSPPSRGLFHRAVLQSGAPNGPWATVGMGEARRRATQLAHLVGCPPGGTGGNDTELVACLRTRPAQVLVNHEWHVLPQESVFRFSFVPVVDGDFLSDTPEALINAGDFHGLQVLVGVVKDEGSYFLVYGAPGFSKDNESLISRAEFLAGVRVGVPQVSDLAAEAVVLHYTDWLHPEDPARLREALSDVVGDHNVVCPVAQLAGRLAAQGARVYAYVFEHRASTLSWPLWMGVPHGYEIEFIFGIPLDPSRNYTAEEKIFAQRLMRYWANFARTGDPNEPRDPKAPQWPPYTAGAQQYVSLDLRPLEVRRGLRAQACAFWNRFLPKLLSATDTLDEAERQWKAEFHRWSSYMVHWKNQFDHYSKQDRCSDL
Chain of Thyrotropin-releasing hormone receptor (Homo sapiens) (P34981 whole entry, looked up): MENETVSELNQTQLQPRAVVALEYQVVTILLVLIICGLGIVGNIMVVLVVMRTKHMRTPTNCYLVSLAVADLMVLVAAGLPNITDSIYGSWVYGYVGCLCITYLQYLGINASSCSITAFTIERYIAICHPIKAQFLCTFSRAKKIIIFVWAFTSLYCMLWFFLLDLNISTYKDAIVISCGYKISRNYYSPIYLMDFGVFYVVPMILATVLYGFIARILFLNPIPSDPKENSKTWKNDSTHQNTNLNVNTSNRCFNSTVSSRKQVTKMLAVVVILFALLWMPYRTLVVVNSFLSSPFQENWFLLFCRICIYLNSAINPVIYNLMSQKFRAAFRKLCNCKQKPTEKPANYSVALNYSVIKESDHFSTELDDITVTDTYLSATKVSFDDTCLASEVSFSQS
Chain of Nuclear receptor subfamily 1 group I member 2 (Homo sapiens) (O75469 whole entry, looked up): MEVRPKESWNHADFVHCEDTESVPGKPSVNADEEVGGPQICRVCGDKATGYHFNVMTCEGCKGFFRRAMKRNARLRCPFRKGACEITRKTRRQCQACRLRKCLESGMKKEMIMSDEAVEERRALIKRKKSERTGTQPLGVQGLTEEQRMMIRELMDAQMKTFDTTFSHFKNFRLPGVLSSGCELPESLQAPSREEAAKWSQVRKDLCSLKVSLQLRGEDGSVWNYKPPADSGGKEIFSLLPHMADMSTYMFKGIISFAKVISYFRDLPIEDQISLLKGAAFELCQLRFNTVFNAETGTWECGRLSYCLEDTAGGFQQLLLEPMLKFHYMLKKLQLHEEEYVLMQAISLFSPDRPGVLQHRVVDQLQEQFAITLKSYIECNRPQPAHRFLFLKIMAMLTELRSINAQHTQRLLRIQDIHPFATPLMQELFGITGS
Chain of Progesterone receptor (Homo sapiens) (P06401 whole entry, looked up): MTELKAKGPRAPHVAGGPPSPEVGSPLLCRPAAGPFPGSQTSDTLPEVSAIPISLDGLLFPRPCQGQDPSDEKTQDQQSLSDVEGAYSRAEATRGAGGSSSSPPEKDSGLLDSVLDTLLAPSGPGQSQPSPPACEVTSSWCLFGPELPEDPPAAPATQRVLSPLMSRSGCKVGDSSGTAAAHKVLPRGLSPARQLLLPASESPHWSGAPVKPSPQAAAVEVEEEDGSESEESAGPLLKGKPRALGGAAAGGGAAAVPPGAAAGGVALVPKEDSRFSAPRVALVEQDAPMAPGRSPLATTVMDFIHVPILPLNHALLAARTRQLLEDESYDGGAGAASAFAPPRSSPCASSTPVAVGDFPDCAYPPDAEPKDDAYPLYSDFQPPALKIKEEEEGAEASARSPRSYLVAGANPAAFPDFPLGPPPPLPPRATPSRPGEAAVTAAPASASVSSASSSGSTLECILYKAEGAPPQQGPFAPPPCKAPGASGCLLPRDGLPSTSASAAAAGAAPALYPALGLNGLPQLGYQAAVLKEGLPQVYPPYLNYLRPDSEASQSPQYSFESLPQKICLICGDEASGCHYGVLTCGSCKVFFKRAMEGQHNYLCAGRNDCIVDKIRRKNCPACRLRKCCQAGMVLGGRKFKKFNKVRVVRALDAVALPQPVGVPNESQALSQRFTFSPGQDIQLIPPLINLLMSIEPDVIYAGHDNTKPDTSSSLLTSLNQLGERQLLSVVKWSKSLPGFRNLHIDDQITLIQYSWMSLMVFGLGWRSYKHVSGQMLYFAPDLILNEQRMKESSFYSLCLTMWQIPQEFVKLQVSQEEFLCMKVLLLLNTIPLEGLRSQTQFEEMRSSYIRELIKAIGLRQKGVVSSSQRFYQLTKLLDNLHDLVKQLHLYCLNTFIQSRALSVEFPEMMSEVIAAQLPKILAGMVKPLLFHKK

Row | SMILES | Potency [1] | Potency [2] | Potency [3] | Potency [4] | outcome [5] | Potency [6] | Potency [7] | Potency [8] | Potency [9] | Potency [10] | Potency [11] | Potency [12] | Potency [13] | Potency [14] | Potency [15] | Potency [16] | Potency [17]
1 | c1ccc(Nc2ccc(Nc3ccccc3)cc2)cc1 | inactive | 6.09 µM (active) | inactive | inactive | inactive | inactive | inactive | inactive | 48.4 µM (active) | inactive | inactive | 24.2 µM (active) | inactive | inactive | – | – | –
2 | CCC(C)c1cccc(C(C)CC)c1O (stereo not drawn) | inactive | – | inactive | inactive | inactive | inactive | inactive | – | – | inactive | inactive | inactive | inactive | inactive | inactive | inactive | inactive
3 | COC(=O)C(C)N(C(=O)c1ccco1)c1c(C)cccc1C (stereo not drawn) | inactive | – | inactive | inactive | inactive | – | – | inactive | inactive | inactive | inactive | 10.9 µM (active) | inactive | inactive | inactive | inactive | inactive
4 | CC(Cl)CCl (stereo not drawn) | inactive | – | inactive | inactive | inactive | – | – | inactive | inactive | inactive | inactive | inactive | – | inactive | inactive | – | inactive
5 | C[C@H]1[C@H](c2ccc(Cl)cc2)SC(=O)N1C(=O)NC1CCCCC1 | inactive | 13.7 µM (active) | – | inactive | inactive | inactive | inactive | inactive | – | – | inactive | 6.86 µM (active) | – | inactive | – | – | –
6 | N#Cc1ccc(N(CC(N)=O)CC(F)(F)F)cc1C(F)(F)F | inactive | – | – | inactive | inactive | inactive | inactive | inactive | inactive | inactive | inactive | inactive | inactive | inactive | inactive | – | inactive
7 | Nc1ccc(Cl)cc1C(=O)c1ccccc1F | inactive | – | inactive | inactive | inactive | inactive | inactive | inactive | – | – | – | 29.8 µM (active) | – | inactive | inactive | inactive | inactive
8 | CCNS(=O)(=O)C(F)(F)C(F)(F)C(F)(F)C(F)(F)C(F)(F)C(F)(F)C(F)(F)C(F)(F)F | inactive | 65.7 µM (active) | – | inactive | inactive | inactive | inactive | inactive | inactive | inactive | inactive | inactive | – | inactive | – | – | inactive
9 | O=C1C[C@@H]2OCC=C3CN4CC[C@]56c7ccccc7N1[C@H]5[C@H]2[C@H]3C[C@H]46 | inactive | inactive | inactive | inactive | inactive | inactive | inactive | inactive | – | inactive | – | – | – | – | – | – | –
10 | Cc1ccc2cc3c(ccc4ccccc43)c3c2c1CC3 | inactive | – | – | inactive | – | inactive | inactive | 6.13 µM (active) | inactive | inactive | – | 6.13 µM (active) | inactive | inactive | inactive | inactive | –
11 | CCc1cccc(C)c1N(C(=O)CCl)[C@@H](C)COC | inactive | – | inactive | inactive | inactive | inactive | inactive | inactive | – | inactive | inactive | 7.7 µM (active) | inactive | inactive | inactive | – | inactive
12 | CC(C)C(Nc1ccc(C(F)(F)F)cc1Cl)C(=O)OC(C#N)c1cccc(Oc2ccccc2)c1 (stereo not drawn) | inactive | – | inactive | – | inactive | – | – | inactive | inactive | – | inactive | 13.8 µM (active) | inactive | inactive | inactive | – | inactive
13 | CNC(=O)Oc1cc(C)cc(C(C)C)c1 | inactive | inactive | inactive | inactive | inactive | inactive | inactive | inactive | – | inactive | inactive | – | 633 nM (active) | 399 nM (active) | – | – | inactive
14 | Brc1ccc(Oc2ccc(Br)cc2Br)c(Br)c1 | inactive | – | inactive | inactive | inactive | inactive | inactive | inactive | – | inactive | inactive | 30.7 µM (active) | inactive | inactive | inactive | – | inactive
15 | COC(=O)N(OC)c1ccccc1COc1ccn(-c2ccc(Cl)cc2)n1 | inactive | 4.86 µM (active) | inactive | inactive | inactive | inactive | inactive | inactive | 0.0433 µM (active) | – | 54.5 µM (active) | 68.6 µM (active) | inactive | inactive | – | – | 5.45 µM (active)
16 | ClSC(Cl)(Cl)Cl | inactive | – | inactive | inactive | inactive | inactive | inactive | inactive | inactive | inactive | inactive | inactive | inactive | inactive | inactive | inactive | inactive
17 | O=[N+]([O-])[O-].[Tl+] | inactive | – | inactive | inactive | inactive | – | – | inactive | 61.6 µM (active) | inactive | – | – | – | – | inactive | – | –
18 | CO/N=C(/C1=NOCCO1)c1ccccc1Oc1ncnc(Oc2ccccc2Cl)c1F | inactive | 27.3 µM (active) | – | inactive | inactive | inactive | inactive | inactive | 1.72 µM (active) | inactive | 30.6 µM (active) | 27.3 µM (active) | inactive | inactive | – | – | 9.68 µM (active)

— PubChem BioAssay (Tox21)
